Compounds with a hit are over-represented: about 21% of the library has one in this group of screens.
Shiga toxin inh – Shiga toxin inhibition | 290,000 tested, 9.2% active | Vero cells, Shiga toxin protein synthesis inhibition reporter | inhibition, % at 38.7 µM; in the data active = inhibition mostly above about 28%, no sharp cut-off; inactive = mostly below about 43%; note: 0% is about no effect
Pf growth 96h – inhibits malaria parasite growth, 96 h; P. falciparum luciferase reporter growth, 96 h; Potency, µM (series often up to 28.7 µM), for the others: top-dose activity change, negative = inhibition, usual class: inhibitors; 320,000 tested, 6.9% active; AID 504834; note: potency is the fitted concentration of half-maximal effect; % is set by controls: 0 for no effect and ±100 for the full control effect
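Erythrocytes infected with luciferase-expressing P. falciparum were dispensed at 2% hematocrit and 0.05% parasitemia (final), then incubated with compounds 96 hours at 37 C in 5% CO2. Luminescence after detection reagent addition reported growth.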
Sm TGR inh – S. mansoni TGR enzyme inhibition; Q962Y6; Potency, µM (titrated, usually from 114 µM), inactives show at the top dose activity change, negative = inhibition, actives largely listed as inhibitors; 360,000 tested, 3% active; purified TGR, DTNB reduction, TNB absorbance 405 nm; note: potency is the fitted concentration of half-maximal effect; % is set by controls: 0 for no effect and ±100 for the full control effect; nearly all actives have a fitted effect of over 60% in size
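First, TGR (20 nM dispensed) and NADPH were mixed with compound. Second, a 15 min room-temperature incubation followed. Third, further NADPH and then DTNB were added to start the reaction. Finally, TNB absorbance was monitored kinetically.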
NS1 inh – inhibitors of influenza NS1 protein function | Potency, µM (doses to about 46.1 µM), for the others: at the top dose activity, positive = more growth | 270,000 tested, 0.4% active | AID 2326; calls by dose curve; note: potency is the fitted concentration of half-maximal effect; actives are rising curves; nearly all actives have a fitted effect of over 50% in size
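In this qHTS, NS1 from influenza A is expressed in budding yeast, where it slows growth. Cells are switched from glucose to 2% galactose medium (pH 6.0, -URA), treated with compound, and growth recovery is read at OD600.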
CHX counter – counter-screen for Shiga toxin inhibitors: cycloheximide protein synthesis inhibition; max response, %; 300,000 tested, 12% active; cell reporter, cycloheximide protein synthesis inhibition counterscreen; in the data active = max response mostly above about 13%, no sharp cut-off; inactive = mostly below about 14%; note: read at 38.3 µM for the half of the compounds with a filed dose; 0% is about no effect
Pf growth 48h – inhibits P. falciparum growth in the first generation, 48 h | P. falciparum luciferase growth in erythrocytes, 48 h | AID 504832 | 310,000 tested, 5.9% active | Potency, µM (doses to about 28.7 µM), for inactives: top-dose activity change, negative = inhibition, usual class: inhibitors; note: potency is the fitted concentration of half-maximal effect; % is set by controls: 0 for no effect and ±100 for the full control effect
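A one-generation exposure of luciferase-tagged malaria parasites in RPMI 1640/Albumax erythrocyte culture, 37 C and 5% CO2. Inhibition is inferred from decreased luminescence after adding detection reagent.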
* marks the source's active call; other numbers are inactive results; ? = inconclusive; · = not tested or not shown; [ ] = remark or other dose. Unless noted, calls come from the whole dose curve; as a rule, active = well fitted curve in the direction sought with a large enough effect; inconclusive = small, poorly fitted or top-dose-only effect, or another doubt; inactive = no such curve, though single readings can be large; an effect the other way counts as inactive or inconclusive.

SMILES | Shiga toxin inh | Pf growth 96h | Sm TGR inh | NS1 inh | CHX counter | Pf growth 48h
Cc1cc(NC(=O)c2sc3ccccc3c2O)no1 | 82* | 303% | -23% | -102% | 62* | 125%
COc1ccc(/C(N)=N/OC(=O)c2cccs2)cc1 | 57* | 27% | -1% | -63% | 41* | 8%
COc1ccc(/C=N\NC(=O)c2ccccc2Br)cc1COc1c(F)c(F)cc(F)c1F | -11 | 11% | -21% | -24% | -2 | 35%
CCn1cc(CN2CCCC(C(=O)Nc3cccc(-c4cc5ccccc5[nH]4)c3)C2)cn1 (centres undefined) | -1 | 86% | -7% | 16% | 8 | 10µM*
CC(=O)N(\C=C/C=C/C=C1\Sc2ccccc2C1=O)c1ccccc1 | 115* | 64% | 16µM* | · | 59* | ?
c1ccc(OCCCc2nc(-c3ccncc3)no2)cc1 | 14 | 16% | 0% | -38% | -2 | 9%
Cc1ccc2c(CN3CCN(C(=O)c4ccc(Br)cc4)CC3)cc(=O)oc2c1 | · | · | 3% | · | · | ·
COc1ccc(S(=O)(=O)N2CCCCCC2)cc1NC(=O)Cc1ccccc1F | -1 | ? | 3% | 10% | -1 | ?
CCSc1nnc(SCC(=O)c2c(N)n(C)c(=O)n(C)c2=O)s1 | · | 4.1µM* | -5% | · | · | ?
COc1ccc(NC(=O)c2c(C)nn(-c3ccccc3)c2Cl)cc1 | · | 199% | -6% | -13% | 16* | ?
CC(c1ccon1)N(C)C(=O)CCc1nnc(CCCCc2ccccc2)o1 (centres undefined) | 13 | ? | 0% | 0% | 0 | -6%
Cc1cc(C)n(-c2ncnc3ccccc23)n1 | -11 | 36% | 0% | · | 2 | -4%
Cc1cccc(N=Nc2c(N)n[nH]c2N)c1 | 36 | ? | 8% | 18% | 17* | 19%
Cc1cc(O)c(C(c2ccccc2)N2CCN(C)CC2)c(=O)n1Cc1ccco1 (centres undefined) | · | · | 5.6µM* | · | · | ·
CCOC(=O)CS(=O)(=O)c1ccc(O)cc1 | -7 | ? | -2% | · | -3 | -6%[5.75 µM]
CC(=O)Nc1cccc(Oc2nc(-c3ccccn3)nc3ccccc23)c1 | 36 | ? | 2% | -2% | 15* | ?
Cc1cc(C)n(CC(=O)O)c(=O)c1[N+](=O)[O-] | 16 | 49%[5.75 µM] | 40µM* | · | 4 | 8%
CCCNC(=O)c1ccc(Cn2cc(-c3ccc(OC)cc3)nc2C(C)N)cc1 (centres undefined) | · | ? | -5% | · | · | ?
Cc1ccc(NC(=O)c2sc3nc(C)nc(N4CCN(c5ccccn5)CC4)c3c2C)c(C)c1 | -3 | 22% | 1% | -6% | -4 | ?
CCCCc1nnc(NC(=O)COc2ccc3c(C)cc(=O)oc3c2)s1 | 8 | 66% | ? | 2% | 10 | 2%
O=C(N/N=C/c1c(O)ccc2ccccc12)c1ccc(Br)o1 | -2 | 3% | -2% | -18% | 18* | ?
C=CCN1CN(S(=O)(=O)c2cccc(Cl)c2)c2nc3ccccc3nc21 | 16 | ? | -24% | -17% | 20* | ?
COCCn1c(C)cc(C(=O)CSc2nnc(-c3cccnc3)n2-c2ccccc2F)c1C | 19 | -27% | ? | 5% | -4 | 10µM*
O=C(c1ccc(C(=O)N2CCOCC2)nc1)N1CCOCC1 | 10 | -25% | -6% | 5% | -3 | 1%
COc1ccc(N2CCN(C(=O)c3nc(SC)ncc3Cl)CC2)cc1 | · | · | -2% | · | · | ·
SMILES | Shiga toxin inh | Pf growth 96h | Sm TGR inh | NS1 inh | CHX counter | Pf growth 48h
COC(=O)c1cc(COc2ccc3ccc(=O)oc3c2)c(C)o1 | -10 | -1% | 4% | -4% | -1 | 22%
O=c1[nH]c(CN2CCN(c3ccccc3)CC2)nc2scc(-c3ccccc3)c12 | -5 | ? | -14% | 0% | -5 | ?
COc1ccccc1-c1cc(C(=O)Nc2cc(C)n(Cc3ccc(Cl)cc3)n2)no1 | -18 | 16% | 0% | 1% | -1 | 5.9µM*
O=C(NCc1ccccc1Cl)c1ccc(Cn2c(=O)c3cccn3c3cccnc32)cc1 | · | · | -5% | · | · | ·
Cc1ccccc1OCc1ccc(-c2nc(C#N)c(NCCCN(C)C)o2)o1 | · | · | 3% | · | · | ·
COc1cccc(CNC(=O)Nc2cc(C(=O)NCc3cccc(F)c3)ccc2N2CCCC2)c1 | · | · | 5% | · | · | ·
CC(C)CN1C(=O)c2ccc(NC(=O)c3cccs3)cc2C1=O | 193* | · | 13% | -82% | 40* | 8.3µM*
Cn1c(O)c(N=Nc2nc(-c3ccccc3)cs2)c2ccccc21 | 10 | 39% | 2% | 18% | -1 | 20%
Cc1ccsc1CNc1ncnc2ccc(-c3c(C)noc3C)cc12 | 57* | · | · | · | 28 | ·
Cc1ccccc1CN1CCC(n2nccc2NC(=O)CCOc2ccccc2)CC1 | -3 | 4.1µM* | 3% | 8% | 2 | ?
Cc1cc(C)nc(-n2nc(C)c3c2N(Cc2ccccc2F)C(=O)CC3c2ccc(Cl)cc2)n1 (centres undefined) | · | · | 4% | · | · | ·
Cc1ccc(N(C)S(=O)(=O)c2nnc(NC(=O)C3CCCCC3)s2)cc1 | -4 | · | 3% | · | -7 | ·
O=C(CSc1nnc(CNc2cccc(C(F)(F)F)c2)n1Cc1ccco1)NCc1ccco1 | 10 | -25% | -32% | 10% | -2 | -27%
O=C(c1cccc(NS(=O)(=O)c2ccccc2)c1)N1CCCC1 | -11 | 12% | -5% | 9% | -2 | 3%

Screens deposited in PubChem BioAssay by National Center for Advancing Translational Sciences (NCATS).
